According to PubChem BioAssay:
Active and inactive are the calls of the source.

Columns and labels:
[1] = target: Albumin (Bos taurus) (UniProt P02769); experiment: bovine serum albumin binders on microarray, profiling panel, artefact control for SMM control protein annotation, biochemical, small-molecule microarray, Alexa647 label, 635/667 nm fluorescence (AID 1118); details: BSA-A647 binding, fluorescence 635 nm, higher = more signal;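 also: score merges 667 nm emission intensity and signal-to-noise per printed compound spot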
Albumin (Bos taurus), sequence (P02769 whole entry, looked up): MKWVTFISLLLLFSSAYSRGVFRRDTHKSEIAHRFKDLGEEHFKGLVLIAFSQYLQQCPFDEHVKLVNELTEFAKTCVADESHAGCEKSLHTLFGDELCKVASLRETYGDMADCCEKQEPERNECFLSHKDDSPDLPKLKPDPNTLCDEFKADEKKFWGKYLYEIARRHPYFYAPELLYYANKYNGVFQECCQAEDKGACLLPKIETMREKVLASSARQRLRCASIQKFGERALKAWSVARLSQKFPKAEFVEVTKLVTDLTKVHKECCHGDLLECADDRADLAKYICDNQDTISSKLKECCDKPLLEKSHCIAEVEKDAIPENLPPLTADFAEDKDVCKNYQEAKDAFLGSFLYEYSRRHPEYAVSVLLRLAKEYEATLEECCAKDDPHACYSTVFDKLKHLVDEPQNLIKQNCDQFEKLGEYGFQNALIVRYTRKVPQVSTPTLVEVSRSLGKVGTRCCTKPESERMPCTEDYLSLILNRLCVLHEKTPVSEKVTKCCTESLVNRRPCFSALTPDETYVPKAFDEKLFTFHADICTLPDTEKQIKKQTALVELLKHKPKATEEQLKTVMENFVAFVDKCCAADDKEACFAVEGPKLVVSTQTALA

[2] = small-molecule microarray binders of probe aXIP, primary screen, biochemical, NeuroSMM set, 635/667 nm fluorescence (AID 1119); details: higher = more signal, called active from +8 up or from −8 down;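 also: probe is the protein aXip251-270 applied at 1 µg/mL to compound-printed slides; binding of probe to printed compounds measured as 667 nm fluorescence plus signal to noise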
[3] = small-molecule binders of probe aNOTCH3, primary screen, biochemical, small-molecule microarray, 635/667 nm fluorescence (AID 1120); details: higher = more signal;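 also: probe is a biotin-tagged antibody raised against NOTCH3 rather than NOTCH3 protein; score merges spot fluorescence near 667 nm with spot signal to noise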
[4] = small-molecule binders of probe aNOTCH2, primary screen, biochemical, small-molecule microarray, 635/667 nm fluorescence (AID 1121); details: higher = more signal;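 also: score merges feature fluorescence read at 667 nm with its signal to noise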
[5] = target: Carbonic anhydrase 2 (Homo sapiens) (UniProt P00918); experiment: CAII small-molecule binders, profiling panel, biochemical, small-molecule microarray, Alexa647-labelled CAII (AID 1122); details: CAII-A647 binding fluorescence, higher = more signal
[6] = COS7 lysate on small-molecule microarray, probe aHis, 635 nm (AID 1123); details: COS7 cell lysate, fluorescence, higher = more signal;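 also: z-score combines 667nm fluorescence intensity with signal-to-noise per printed compound spot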
[7] = compound binding in COS7 lysate, probe aLAP1, primary screen, cell lysate, small-molecule microarray (AID 1124); details: probe aLAP1, fluorescence, higher = more signal;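 also: lysate comes from COS7 cells expressing LAP1 and is applied at 0.3 µg/mL; score merges spot fluorescence near 667 nm with signal-to-noise over triplicate slides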
[8] = tested on: Sam68 (KHDRBS1); experiment: Sam68 small-molecule binders, primary screen, biochemical, small-molecule microarray, 635 nm fluorescence (AID 1125); details: small-molecule microarray binding, higher = more signal;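 also: score merges 667 nm channel intensity with signal to noise over triplicate slides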
[9] = tested on: Chordin-like protein 2 (CHRDL2); experiment: CHRDL2 small-molecule binders, primary screen, biochemical, small-molecule microarray, 635 nm fluorescence (AID 1126); details: small-molecule microarray binding, fluorescence 635 nm; higher = more signal;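 also: printed compound slides probed with Chrdl2 protein at 4 µg/mL for 1 h at 4 C; score merges 667 nm emission intensity with signal to noise over three replicate slides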
[10] = target: Concanavalin-A (Canavalia ensiformis) (UniProt P02866); experiment: ConA small-molecule binders, primary screen, artefact control for SMM control protein annotation, biochemical, small-molecule microarray, Alexa647 label, 635 nm (AID 1127); details: ConA-A647 binding fluorescence, higher = more signal;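 also: z combines 667 nm emission intensity with signal-to-noise across three replicate slides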
Concanavalin-A (Canavalia ensiformis), sequence (P02866 whole entry, looked up): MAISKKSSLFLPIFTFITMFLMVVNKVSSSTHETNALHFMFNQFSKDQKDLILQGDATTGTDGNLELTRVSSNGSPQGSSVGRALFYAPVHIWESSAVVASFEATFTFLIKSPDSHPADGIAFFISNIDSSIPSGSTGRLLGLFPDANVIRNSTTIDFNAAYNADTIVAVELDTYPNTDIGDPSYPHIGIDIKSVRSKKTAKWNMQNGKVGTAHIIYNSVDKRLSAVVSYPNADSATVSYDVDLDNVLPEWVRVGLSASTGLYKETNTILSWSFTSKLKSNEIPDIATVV

[11] = anti-His antibody binders, primary screen, artefact control for SMM control protein annotation, biochemical, small-molecule microarray, 635 nm fluorescence (AID 1128); details: anti-His Alexa647 antibody binding, higher = more signal;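 also: score merges feature fluorescence with signal-to-noise for each printed compound spot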
[12] = tested on: Human papillomavirus type 1a E7 protein (residues 1-88); experiment: HPV1a E7 small-molecule binders, primary screen, biochemical, small-molecule microarray, residues 1-88, 635 nm (AID 1129); details: small-molecule microarray binding, fluorescence 635 nm; higher = more signal
[13] = target: Focal adhesion kinase 1 (Homo sapiens) (UniProt Q05397); experiment: small-molecule microarray binders of FAK, primary screen, biochemical, 635/667 nm fluorescence, BSA, DTT (AID 1130); details: PTK2 binding, 635 nm fluorescence, higher = more signal;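 also: composite of spot emission at 667 nm and signal to noise over triplicate slides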
Focal adhesion kinase 1 (Homo sapiens), sequence (Q05397 whole entry, looked up): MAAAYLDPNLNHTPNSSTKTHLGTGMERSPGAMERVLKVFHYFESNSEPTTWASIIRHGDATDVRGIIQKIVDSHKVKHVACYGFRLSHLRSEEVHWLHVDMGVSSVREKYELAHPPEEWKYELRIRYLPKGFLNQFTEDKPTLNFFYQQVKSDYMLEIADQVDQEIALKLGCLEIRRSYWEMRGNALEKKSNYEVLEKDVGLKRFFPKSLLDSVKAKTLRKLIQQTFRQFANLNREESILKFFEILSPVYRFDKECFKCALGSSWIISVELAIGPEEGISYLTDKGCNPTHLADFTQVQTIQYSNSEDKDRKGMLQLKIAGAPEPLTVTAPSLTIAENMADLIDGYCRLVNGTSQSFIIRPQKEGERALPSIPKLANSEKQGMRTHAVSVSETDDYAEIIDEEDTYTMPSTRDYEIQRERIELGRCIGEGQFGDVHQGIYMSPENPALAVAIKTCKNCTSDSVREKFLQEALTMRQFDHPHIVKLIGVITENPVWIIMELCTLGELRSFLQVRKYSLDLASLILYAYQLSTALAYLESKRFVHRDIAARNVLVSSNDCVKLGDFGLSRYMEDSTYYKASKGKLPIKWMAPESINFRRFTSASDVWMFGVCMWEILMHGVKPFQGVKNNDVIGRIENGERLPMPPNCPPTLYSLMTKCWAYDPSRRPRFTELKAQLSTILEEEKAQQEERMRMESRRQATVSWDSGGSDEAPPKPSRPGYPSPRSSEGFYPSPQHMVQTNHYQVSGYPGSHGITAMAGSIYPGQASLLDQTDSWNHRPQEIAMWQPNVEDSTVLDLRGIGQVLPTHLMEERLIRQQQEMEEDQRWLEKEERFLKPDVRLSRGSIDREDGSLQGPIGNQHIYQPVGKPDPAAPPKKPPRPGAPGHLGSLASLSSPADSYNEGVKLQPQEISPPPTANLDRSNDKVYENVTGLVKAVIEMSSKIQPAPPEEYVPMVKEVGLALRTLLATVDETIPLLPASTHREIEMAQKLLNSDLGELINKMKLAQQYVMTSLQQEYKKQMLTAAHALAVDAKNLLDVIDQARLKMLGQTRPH

[14] = tested on: Fibrinogen (Alexa647-labelled); experiment: fibrinogen binders on compound microarrays, profiling panel, artefact control for SMM control-protein annotation, biochemical, small-molecule microarray, 635/667 nm fluorescence (AID 1131); details: fibrinogen-A647 binding fluorescence, higher = more signal;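 also: z-score merges 667 nm fluorescence with per-spot signal-to-noise over triplicate slides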
[15] = target: Follistatin (Homo sapiens) (UniProt P19883); experiment: follistatin binders on small-molecule microarrays, primary screen, biochemical, small-molecule microarray, 635/667 nm fluorescence (AID 1132); details: FST binding, 635 nm fluorescence, higher = more signal
Follistatin (Homo sapiens), sequence (P19883 whole entry, looked up): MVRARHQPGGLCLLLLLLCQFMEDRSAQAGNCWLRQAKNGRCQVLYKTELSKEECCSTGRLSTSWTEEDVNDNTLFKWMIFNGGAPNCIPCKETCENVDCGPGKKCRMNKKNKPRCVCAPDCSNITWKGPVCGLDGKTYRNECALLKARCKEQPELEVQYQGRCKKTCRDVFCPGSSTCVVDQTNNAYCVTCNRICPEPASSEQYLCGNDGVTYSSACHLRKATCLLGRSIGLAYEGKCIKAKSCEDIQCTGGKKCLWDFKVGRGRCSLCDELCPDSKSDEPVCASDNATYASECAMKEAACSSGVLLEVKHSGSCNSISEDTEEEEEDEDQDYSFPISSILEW

[16] = target: Fibroblast growth factor 2 (Homo sapiens) (UniProt P09038); experiment: FGF2 binders on small-molecule microarrays, primary screen, biochemical, small-molecule microarray, 635/667 nm fluorescence (AID 1133); details: small-molecule microarray binding, FGF2, fluorescence 635/667; higher = more signal
Fibroblast growth factor 2 (Homo sapiens), sequence (P09038 whole entry, looked up): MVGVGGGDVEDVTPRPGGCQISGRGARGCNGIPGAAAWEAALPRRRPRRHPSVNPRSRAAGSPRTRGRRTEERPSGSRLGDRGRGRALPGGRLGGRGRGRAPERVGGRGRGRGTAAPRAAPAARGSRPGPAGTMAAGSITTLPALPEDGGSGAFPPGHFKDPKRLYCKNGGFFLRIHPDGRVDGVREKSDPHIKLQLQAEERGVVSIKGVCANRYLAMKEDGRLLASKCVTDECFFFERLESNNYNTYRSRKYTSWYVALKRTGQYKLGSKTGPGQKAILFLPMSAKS

[17] = mitochondrial membrane potential change in A549 cells, profiling panel, cell-based, JC-1 fluorescence, basal, 24 h, 100 nL (AID 1138); details: higher = more signal;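 also: A549 lung adenocarcinoma cells under basal conditions with no added stimulus; test concentration not given here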
[18] = tested on: Lefty1; experiment: Lefty1 binders on small-molecule microarrays, primary screen, biochemical, small-molecule microarray, 635/667 nm fluorescence (AID 1139); details: small-molecule microarray binding, fluorescence 635/667; higher = more signal
[19] = tested on: wheat germ agglutinin (Triticum aestivum), Alexa647-labelled; experiment: wheat germ agglutinin binders on compound microarrays, profiling panel, artefact control for SMM control-protein annotation, biochemical, small-molecule microarray, 635/667 nm fluorescence (AID 1140); details: WGA-A647 binding, 635 nm fluorescence, higher = more signal;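 also: score merges 667 nm feature emission with signal to noise over triplicate slides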
[20] = target: Luciferin 4-monooxygenase (Photinus pyralis) (UniProt P08659); experiment: firefly luciferase enzyme inhibitors, primary screen, biochemical, luminescence, purified enzyme, 2006 set (AID 1141); details: SteadyGlo luminescence, 30 min, higher = more signal, called active from +8 up or from −8 down;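 also: cell-free assay with purified firefly luciferase at 100 ng per well in PBS; test concentration not given here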
Luciferin 4-monooxygenase (Photinus pyralis), sequence (P08659 whole entry, looked up): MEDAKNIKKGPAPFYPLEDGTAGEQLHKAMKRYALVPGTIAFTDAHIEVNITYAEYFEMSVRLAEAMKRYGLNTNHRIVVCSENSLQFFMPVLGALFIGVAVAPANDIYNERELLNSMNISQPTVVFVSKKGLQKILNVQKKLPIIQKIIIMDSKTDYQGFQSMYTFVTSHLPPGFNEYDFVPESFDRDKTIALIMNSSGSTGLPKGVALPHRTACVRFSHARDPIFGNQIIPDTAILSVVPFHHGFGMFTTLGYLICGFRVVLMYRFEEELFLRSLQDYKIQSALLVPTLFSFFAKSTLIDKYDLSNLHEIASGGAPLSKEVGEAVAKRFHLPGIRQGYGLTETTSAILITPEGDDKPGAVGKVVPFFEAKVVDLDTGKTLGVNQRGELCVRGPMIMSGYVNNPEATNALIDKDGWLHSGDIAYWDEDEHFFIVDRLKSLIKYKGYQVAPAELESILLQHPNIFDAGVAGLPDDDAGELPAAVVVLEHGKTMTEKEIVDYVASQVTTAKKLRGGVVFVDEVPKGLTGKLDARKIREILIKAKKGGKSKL

Compound | composite z-score [1] | composite Z-score [2] | composite z-score [3] | composite z-score [4] | composite z-score [5] | composite z-score [6] | composite z-score [7] | composite z-score [8] | composite z-score [9] | composite z-score [10] | composite z-score [11] | composite z-score [12] | composite z-score [13] | composite z-score [14] | composite z-score [15] | composite z-score [16] | z-score [17] | composite z-score [18] | composite z-score [19] | z-score [20]
CC(C)=CCN[C@H](CO)c1ccccc1 | -0.0472 | -0.139 (inactive) | -0.0122 | -0.14 | -0.115 | 0.0524 | -0.021 | -0.127 | 0.218 | 0.0857 | -0.23 | -0.341 | -0.0383 | 0.118 | 0.546 | 0.314 | -0.989 | 0.564 | -0.246 | 0.765 (inactive)
C=CCOC(=O)[C@@H]1[C@H]2C(=O)O[C@H](c3ccccc3)[C@H](c3ccccc3)N2[C@H](c2ccc(OCCOC(=O)[C@H]3C[C@H]4C(=O)N5CCC[C@H]5C(=O)N4[C@H]3c3ccc(O)cc3)cc2)[C@@]12C(=O)Nc1ccc(I)cc12 | -1.18 | 0.76 (inactive) | -0.213 | 0.0701 | 0.339 | 1.58 | -0.299 | 1.3 | 1.09 | 1.13 | 2.01 | 1.19 | 0.453 | 0.409 | 1.39 | 1.58 | -1.6 | 1.42 | 0.497 | -0.376 (inactive)
C[C@H]1NC(=O)[C@@]23C(=O)N[C@@H](Cc4ccccc4)C2[C@H](C)[C@@]2(C)O[C@H]2C3/C=C/C/C=C\CNC(=O)[C@@H]2CCCN2C1=O (stereo not given in full) | -0.274 | 0.542 (inactive) | -0.229 | -0.14 | 0.507 | 0.0441 | -0.301 | 0.574 | 0.258 | 1.13 | -0.224 | 0.303 | 0.0122 | 0.859 | 1.05 | 0.692 | 0.419 | 0.946 | 0.765 | 0.193 (inactive)
C=C(COC)/C(=C/C[C@H](OC(C)=O)c1ccc(CO)o1)c1cc(C(=O)OC)ccc1OC | 0.424 | 0.482 (inactive) | -0.103 | -0.155 | 0.654 | 0.107 | 0.022 | 0.322 | 0.0151 | -0.714 | 0.795 | 0.516 | 0.0348 | 0.255 | 0.435 | -0.1 | -0.91 | 0.57 | -0.199 | -0.769 (inactive)
CN(C)CCCC[C@@H]1NC(=O)[C@@H]2C[C@H](C(=O)NCCCCCCN)[C@H](c3cccc(OCCO)c3)N2C1=O | 0.839 | 0.938 (inactive) | 1.07 | 0.308 | 0.632 | 3.25 | 0.495 | 1.3 | 0.299 | 1.13 | 3.34 | 1.2 | 1.48 | 0.936 | 0.861 | 0.357 | -0.9 | 0.409 | 1.49 | 0.132 (inactive)
O=C1NC(=O)C2C1C=CC(C(O)c1cc(C(F)(F)F)cc(C(F)(F)F)c1)N2Nc1ccccn1 (stereo not given) | 0.0063 | 0.416 (inactive) | -0.0972 | -0.0486 | 0.673 | 2.15 | 0.536 | 0.079 | 0.673 | 0.297 | 0.191 | 0.289 | 0.187 | 0.604 | 0.89 | 0.047 | 0.456 | 0.187 | 0.574 | 0.0198 (inactive)
O=C(c1ccccc1)N1Cc2ccccc2C[C@@]2(COC(c3ccc(OCCCO)cc3)=N2)C1=O | 0.833 | -0.305 (inactive) | -0.0647 | -0.0304 | 0.288 | 2.66 | 0.549 | 1.29 | 0.271 | 1.11 | 2.32 | 1.23 | 0.242 | 0.905 | 1.34 | 1.45 | 0.604 | 0.663 | 0.71 | -1.31 (inactive)
CCCC[C@@H]1C[C@H]1[C@@H](NC(=O)c1ccco1)c1ccc(-c2ccccc2)cc1 | 0.0697 | 0.572 (inactive) | 0.0155 | 0.0474 | 0.344 | -0.66 | -0.305 | 0.325 | -0.33 | 0.163 | 0.633 | 0.665 | 0.218 | -0.275 | 0.038 | -0.199 | -1.12 | -0.0072 | 0.124 | 1.01 (inactive)
COCCOC(=O)N1C(=O)[C@@]2(c3cc(C#Cc4ccc(OC)cc4)ccc31)[C@H](c1ccccc1OCCO)N1[C@H](c3ccccc3)[C@H](c3ccccc3)OC(=O)[C@H]1[C@@H]2C(=O)NC[C@H](O)c1ccccc1 | -0.0206 | -0.112 (inactive) | 0.156 | -0.115 | 0.528 | 1.6 | 0.618 | 1.29 | 0.711 | 0.999 | 0.992 | 1.24 | 0.824 | 0.782 | 1.33 | 1.6 | -0.922 | 1.16 | 0.889 | 0.385 (inactive)
CCCCCN1CC=CC23O[C@@H]4/C=C\CCC(C)OC(=O)C4[C@H]2C(=O)N(C(C)CO)[C@@H]3C1=O (stereo not given in full) | -0.671 | -0.275 (inactive) | -0.127 | -0.14 | 0.536 | -0.0346 | 0.169 | 0.579 | -0.388 | -0.211 | -0.361 | -0.575 | -0.521 | -0.925 | 0.274 | -0.556 | 0.157 | 0.696 | -0.721 | -0.078 (inactive)
CN(C)CCCCCCNC(=O)[C@H]1C[C@H]2C(=O)N3CCC[C@H]3C(=O)N2[C@H]1c1ccc(O)cc1 | -0.584 | 0.233 (inactive) | 0.377 | -0.0438 | 0.561 | 2.04 | 0.81 | 1.34 | 1.43 | 1.22 | 2.74 | 1.24 | 1.03 | 0.678 | 1.34 | 1.48 | -0.727 | 1.39 | 0.622 | -0.171 (inactive)
